Measurements: PubChem BioAssay
Values joined by “and” are separate entries in the source; they are usually repeats but may differ in a detail not shown here. Equal values may be shown once. A number with no mark means an inactive call. The rule behind the calls is not given here.

Biological target: Pantothenate synthetase (Mycobacterium tuberculosis (strain ATCC 25618 / H37Rv)) (UniProt P9WIL5)
Assay: Coupled enzyme confirmation of inhibitors against recombinant Mtb PanC (AID 375);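 note: 0% = full reaction with vehicle and 100% = no enzyme background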
Details: coupled enzyme assay; at 10 µM, stronger effect = higher value

Chain of Pantothenate synthetase (Mycobacterium tuberculosis (strain ATCC 25618 / H37Rv)) (P9WIL5 whole entry, looked up): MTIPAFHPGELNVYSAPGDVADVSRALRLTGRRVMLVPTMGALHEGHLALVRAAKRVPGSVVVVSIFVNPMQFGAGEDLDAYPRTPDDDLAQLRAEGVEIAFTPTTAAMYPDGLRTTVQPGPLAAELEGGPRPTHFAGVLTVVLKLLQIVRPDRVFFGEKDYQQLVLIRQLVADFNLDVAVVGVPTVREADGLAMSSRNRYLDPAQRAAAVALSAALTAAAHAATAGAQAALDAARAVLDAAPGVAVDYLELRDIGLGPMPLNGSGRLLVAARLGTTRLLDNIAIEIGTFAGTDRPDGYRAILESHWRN

Question: For O=C(Nc1ncc(Cc2ccccc2)s1)C1CCCO1 (stereo not given), which inhibition is on record?
Answer: 5%

Question: How did the inhibition turn out when CCCC(=O)Nc1nc2ccc(S(N)(=O)=O)cc2s1 was run?
Answer: 0%

Question: For COc1ccc(-c2nc(C)sc2CC(=O)O)cc1, which inhibition is on record?
Answer: 4%

Question: For O=C(CCSc1ccccc1)N1CCOCC1, which inhibition is on record?
Answer: 0%

Question: With CS(=O)(=O)N1CCCC(C(=O)NCCCN2CCc3ccccc3C2)C1 (stereo not given) as the compound, how does the inhibition read?
Answer: 2%

Question: With COC(=O)c1sc(S(=O)(=O)NCc2cccs2)c(C(=O)OC)c1C as the compound, how does the inhibition read?
Answer: 0%

Question: For O=C(COC(=O)C12CC3CC(CC(O)(C3)C1)C2)N1CCN(S(=O)(=O)c2ccc(Cl)cc2)CC1, which inhibition is on record?
Answer: 3%

Question: For c1ccc(-n2c(Sc3cnccn3)nnc2-c2cccs2)cc1, which inhibition is on record?
Answer: 0%

Question: For N#Cc1c(-c2ccccc2)nc(N2CCCCCC2)[nH]c1=O, which inhibition is on record?
Answer: 0%

Question: With CCOC(=O)c1ccc(N2C(=O)CC(N(C)CCc3ccc(OC)c(OC)c3)C2=O)cc1 (stereo not given) as the compound, how does the inhibition read?
Answer: 2%

Question: For CCn1c(CCNC(=O)c2cccs2)nnc1SCC(=O)c1ccc(OC)cc1, which inhibition is on record?
Answer: 0%

Question: With Nc1ccc(Sc2nnnn2-c2ccccc2)c(Cl)c1 as the compound, how does the inhibition read?
Answer: 6%

Question: How did the inhibition turn out when Cn1c2ccccc2c2ncn(CCCN3CCOCC3)c(=O)c21 was run?
Answer: 0%

Question: COc1cc(CC(=O)NCc2ccc3c(c2)OCO3)cc(OC)c1OC was tested. Which inhibition did it give?
Answer: 1%

Question: How did the inhibition turn out when COc1ccc(CNCC(=O)Nc2cc(C)nn2-c2nc(C)cc(C)n2)cc1OC was run?
Answer: 0%

Question: With CCCN(CCC)CCNC(=O)C(NS(=O)(=O)c1ccc2c(c1)CCC(=O)N2)c1ccccc1 (stereo not given) as the compound, how does the inhibition read?
Answer: 0%

Question: How did the inhibition turn out when CC(=O)Nc1ccc(Cc2ccncc2)cc1 was run?
Answer: 0%

Question: With CC(=O)Nc1ccc(Cl)cc1C(=O)O as the compound, how does the inhibition read?
Answer: 2%

Question: With O=C(c1ccc(Br)o1)N(c1ccc(Br)cc1)C1C=CS(=O)(=O)C1 (stereo not given) as the compound, how does the inhibition read?
Answer: 0%

Question: COc1ccc(S(=O)(=O)Cc2ccc(C(=O)NCCc3ccc(S(N)(=O)=O)cc3)o2)cc1 was tested. Which inhibition did it give?
Answer: 0%

Question: Which inhibition does the source give for COc1ccc(OCC(=O)N2CCN(C(=O)Cc3ccccc3)CC2)cc1 here?
Answer: 0%

Question: How did the inhibition turn out when CCn1nccc1C(=O)Nc1cc(Cl)ccc1Cl was run?
Answer: 0%

Question: For CCOC(=O)C1CCN(C(=O)COc2ccc(Cl)cc2Cl)CC1, which inhibition is on record?
Answer: 0%

Question: How did the inhibition turn out when Nc1ccc(C(=O)O)c(O)c1 was run?
Answer: 1% and 0%

Question: Which inhibition does the source give for C=CCSC1=C(C#N)C(c2ccccc2)CC(=O)N1 (stereo not given) here?
Answer: 0%

Question: How did the inhibition turn out when O=C(c1cc2nc(-c3ccco3)cc(C(F)(F)F)n2n1)N1CCN(c2ccccn2)CC1 was run?
Answer: 6%

Question: How did the inhibition turn out when COc1cc(C(=O)NCC(=O)OCC(=O)c2ccc[nH]2)cc(OC)c1OC was run?
Answer: 2%

Question: CCCCOC(=O)Nc1nccs1 was tested. Which inhibition did it give?
Answer: 9%

Question: How did the inhibition turn out when Cn1c(CSc2nc3ccccc3s2)nnc1SCC(=O)NCCN1CCOCC1 was run?
Answer: 0%

Question: CCCSc1ccc2nc(NC(=O)OC)[nH]c2c1 was tested. Which inhibition did it give?
Answer: 0%

Question: Which inhibition does the source give for O=c1nc(N2CCCC2)nc(Nc2ccccc2)[nH]1 here?
Answer: 0%

Question: For O=C1c2ccccc2C(Nc2ccc3c(c2)OCCO3)N1Cc1ccco1 (stereo not given), which inhibition is on record?
Answer: 0%

Question: Cn1nnnc1SCC(=O)N1CCN(c2ccccc2)CC1 was tested. Which inhibition did it give?
Answer: 0%

Question: CCCCOn1c(C)c(C(=O)OCC)c2c3nonc3ccc21 was tested. Which inhibition did it give?
Answer: 0%

Question: For COC(=O)Nc1nc2ccc(C(=O)c3ccccc3)cc2[nH]1, which inhibition is on record?
Answer: 1%

Question: For Cn1c(SCC(=O)Nc2ccc3c(c2)oc2ccccc23)nnc1-c1ccccc1, which inhibition is on record?
Answer: 5%

Question: Which inhibition does the source give for O=C(NC1CCCCC1)c1ccc(S(=O)(=O)N2CCCCC2)cc1 here?
Answer: 0%

Question: With CCCCN(C)C(=O)c1ccc(CS(=O)(=O)c2ccccc2C)o1 as the compound, how does the inhibition read?
Answer: 2%

Question: For Cc1cccc(Nc2nc3c(c(=O)n(C)c(=O)n3C)n2Cc2ccccc2)c1, which inhibition is on record?
Answer: 5%

Question: With COCCCn1c(=N)c(C(=O)NCC2CCCO2)cc2c(=O)n3cccc(C)c3nc21 (stereo not given) as the compound, how does the inhibition read?
Answer: 0%
